Reference: PubChem BioAssay (NCI)
The panel holds about 83,000 compounds, 20% with a hit somewhere; the sample as a whole holds those more often.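 Treatment: one concentration, 48 hours, 96-well format. Scoring: percent growth, with anything below 10 considered active.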 Unmarked numbers belong to inactive results. Activity calls are given as the source filed them.

Test system: SW-620 colon
Test: NCI-60 one-dose screen, 48 h (100 = growth as untreated, 0 = no growth, -100 = all killed)
Conditions: 10 µM unless noted
Experimental: Growth inhibition of the SW-620 human tumor cell line is measured as a screen for anti-cancer activity. Cells are grown in 96 well plates and exposed to the test compound for 48 hours. Compounds are tested at a single concentration, which is 10^-5 M for most compounds. The reported endpoint is percent growth (GI% or GIPRCNT), where numbers from 0 - 100% represent growth inhibition, and numbers from -100% - 0 represent cell death. For example, a value of 40 represents 60% growth inhibition. A value of 0 means no net growth occurred over the course of the experiment. A value of -40 indicates 40% of cells at the beginning of the experiment died by the end of the experiment. A value of -100 means all cells are dead at the end of the experiment.
NCI-60 Human Tumor Cell Lines Screen was performed using the standard one-dose NCI protocol, which is described in more detail at https://dtp.cancer.gov/discovery_development/nci-60/default.htm.
Compounds with GIPRCNT values below 10 were considered active. Activity score was based on GIPRCNT using the following formula: […]
Score is 0 for GIPRCNT values of 100 or above, 50 for GIPRCNT values of 0, and 100 for GIPRCNT values of -100.

SMILES	growth
CCCCCCCCO/N=C\c1c2c(O)c3c(O)c(C)c4c(c3c1O)C(=O)C(C)(O/C=C\C(OC)C(C)C(OC(C)=O)C(C)C(O)C(C)C(O)C(C)/C=C\C=C(\C)C(=O)N2)O4 (stereo not given)	15.1%
C=C1C(=O)O[C@H]2[C@H]1CC/C(COC(=O)NCc1c[nH]c3ccc(F)cc13)=C\CC[C@@]1(C)O[C@@H]21	-72.4% (active)
C=C(C)[C@@H]1CC[C@]2(C(=O)N3CCN(C)CC3)CC[C@]3(C)[C@H](CC[C@@H]4[C@@]5(C)CC[C@H](OCCC#N)C(C)(C)[C@@H]5CC[C@]43C)[C@@H]12	7.33% (active)
O=C(Nc1ccc(F)cc1)Nc1ccc(NC(=O)c2cc(Cl)nc3ccccc23)cc1	65%
O=C(Nc1cccc(C(=O)N2CCc3ccc(Cl)cc32)c1)c1ccco1	29.8%
CC(C)(C)c1cc(/C=N/NC(=O)c2ccccc2NC(=O)c2cccs2)c(O)c(C(C)(C)C)c1	17.1%
C#CCNC(=O)c1cccc2c1cc(C)n2-c1nc2c(c(NCc3ccccc3)n1)CCCC2	-4.61% (active)
COc1cc(/C=N/O)nc(-c2ccccn2)c1	27.4%
CCN(CC)CCOc1ccc(NC(=O)C(C(C)C)N2C(=O)/C(=C/c3ccc(Br)cc3)SC2=S)cc1 (stereo not given)	41.9%
CC1(C)CC(O)CCCCCCOc2c(CN)cccc2NC(=O)c2nc(cnc2N)-c2ccc(cc2)S1(=O)=O (stereo not given)	-6.55% (active)
O=C(c1nnc(Nc2ccccc2Br)o1)c1c[nH]c2ccccc12	98.7%
COc1cc2cc(Oc3cccc(NC(=O)Nc4cc(C(F)(F)F)cc(C(F)(F)F)c4)c3)c(C)nc2cc1OC	15.9%
CCCN1[C@@H]2CC[C@H]1/C(=C\c1ccc(OC)c(OC)c1)C(=O)/C2=C/c1ccc(OC)c(OC)c1	43%
COc1cccc(-c2nc3occn3c2-c2ccnc(NCCNS(=O)(=O)c3cccc4ccccc34)n2)c1	113%
CC(C)=CCC[C@](C)(O)[C@H]1CC[C@]2(C)[C@@H]1CC[C@@H]1[C@@]3(C)C/C(=C/c4ccccc4)C(=O)C(C)(C)[C@@H]3CC[C@]12C	80.4%
CCN1C(=O)N(CC)C2Nn3c(s/c(=C\c4ccc(OC)cc4)c3=O)=NC21 (stereo not given)	25.5%
NS(=O)(=O)c1ccc(Cn2c(SCC(=O)N/N=C/c3ccccc3O)nc3ccccc3c2=O)cc1	60.4%
CC(C)(C)c1ccc(NS(=O)(=O)c2ccc3nc(NC(=O)c4cnccn4)[nH]c3c2)cc1	18.1%
NS(=O)(=O)c1ccc(CCn2c(SCC(=O)c3ccc(Cl)cc3)nc3ccccc3c2=O)cc1	103%
CCCOC(=O)N[C@H]1CCc2cc(OC)c(OC)c(OC)c2-c2ccc(SC)c(=O)cc21	18.4%

SMILES	growth
CCOC(=O)CCN(CC(C)C)C(=S)Nc1ccccc1	107%
Nc1c(C(=O)Nc2cccc3cnccc23)sc2nc3c(cc12)C(=O)CCC3	79.4%
Cc1ccc(NS(=O)(=O)c2ccc(-c3cnc(C4CC4)o3)cc2)cc1C(F)(F)F	37.2%
N#C/C(=C\c1ccc(Cl)cc1)n1nnc2cc(F)c(F)cc21	-15% (active)
N/C(=N\C(N)=N\c1nc2ccccc2s1)c1ccnc(Br)c1	13.5%
NC(=NCCCOc1ccc(F)cc1)Nc1ccc(Cl)cc1	56.9%
O=C1Nc2cc(-c3cccc([N+](=O)[O-])c3)ccc2/C1=C/c1ccc[nH]1	93.3%
C[C@H]1[C@H](C)CC[C@]2(C(=O)Nc3ccc4ncccc4c3)CC[C@]3(C)C(=CC[C@@H]4[C@@]5(C)CCCNC(C)(C)[C@@H]5CC[C@]43C)[C@H]12	-83.9% (active)
C=C(C)[C@@H]1CC[C@]2(C(=O)N[C@@H](Cc3ccccc3)C(=O)OC)CC[C@]3(C)[C@H](CC[C@@H]4[C@@]5(C)CCC(=O)C(C)(C)[C@@H]5CC[C@]43C)[C@@H]12	95.4%
COC(=O)c1ccc2c(c1)[n+](=O)c(C(C)=O)c(C(F)(F)F)n2[O-]	18.1%
COc1ccc(C(=O)Nc2cccc(C3CCc4c(cc(OC)c(OC)c4OC)O3)c2)cc1 (stereo not given)	28.8%
C[C@@H](Nc1ncnc2ccc(-c3cnc(N)nc3)cc12)c1ccc(F)cc1	95.8%
Oc1c(Cl)cc(Cl)c(Cl)c1CNCCNCc1c(O)c(Cl)cc(Cl)c1Cl	31.5%
Cc1ccc(-n2c3c(c(-c4ccccc4)c2-c2ccccc2)C2=NCCN2C=N3)cc1	89.9%
COc1cc(F)c(/C=C/c2cc(/C=C/c3cc(OC)c(OC)cc3F)on2)cc1OC	80.4%
COc1cc2oc(-c3cccc(C(=O)Nc4ccc(Cl)cc4)c3)cc(=O)c2c(O)c1OC	73.6%
O=Cc1cc2ccccc2nc1Oc1ccc(C(F)(F)F)cc1	67%
C=CCn1c(-c2ccc(-c3nc4ccc(C)cc4[nH]3)cc2)n[nH]c1=S	112%
CN1CCN(C(=O)[C@]23CCC(C)(C)C[C@H]2C2=CC[C@@H]4[C@@]5(C)C/C(=C/c6cccnc6)C(=O)C(C)(C)[C@@H]5CC[C@@]4(C)[C@]2(C)CC3)CC1	44.6%
O=C1Nc2cc(-c3ccc(NS(=O)(=O)c4ccccc4)cc3)ccc2/C1=C/c1ccc[nH]1	84.9%
